Test results taken from PubChem BioAssay AID1159580 (chemical genetic matrix, 2015).
Values joined by “and” are separate entries in the source; they are usually repeats but may differ in a detail not shown here. Equal values may be shown once. Out of some 5,500 compounds screened, about 2,000 (36%) were called active. Not shown: some 18% with an inconclusive outcome. Rule as the data show it: active = normalized growth mostly below about 0.91 (no sharp cut-off); inconclusive = no clear call, values can overlap the other calls; inactive = mostly above about 0.92. Some of the results follow.

Assay: chemical genetic growth profiling, strain panel (AID 1159580);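 also: tested at 20 µM; growth read once vehicle control cultures reached saturation at 30 °C; 1 = growth at the plate median or of vehicle wells; lower values mean less growth of the strain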
Conditions: S. cerevisiae deletion strains, growth OD

Measured: normalized growth

C[C@@H]1CC[C@@]2(OC1)OC1CC3C4CC=C5C[C@@H](O)CC[C@]5(C)C4CC[C@]3(C)C1[C@@H]2C (some centres not stated)
inactive: locus YAL021C, strain ccr4, stronger effect = lower value 1.02 | locus YAL026C, strain drs2, stronger effect = lower value 1.01 | locus YAL030W, strain snc1, stronger effect = lower value 0.996 | locus YBL061C, strain skt5, stronger effect = lower value 0.996 | locus YBR009C, strain hhf1, stronger effect = lower value 1.01 | locus YBR021W, strain FUR4, stronger effect = lower value 1.06 | locus YBR023C, strain chs3, stronger effect = lower value 1 | locus YBR171W, strain sec66, stronger effect = lower value 1 | locus YBR229C, strain ROT2, stronger effect = lower value 1 | locus YBR231C, strain swc5, stronger effect = lower value 0.996 | locus YBR279W, strain paf1, stronger effect = lower value 1 | locus YCL011C, strain gbp2, stronger effect = lower value 1.01 | locus YCL016C, strain dcc1, stronger effect = lower value 0.996 | locus YCL029C, strain bik1, stronger effect = lower value 0.965 | locus YCL061C, strain MRC1, stronger effect = lower value 0.999 | locus YCL069W, strain vba3, stronger effect = lower value 0.995 | locus YCR088W, strain abp1, stronger effect = lower value 1 | locus YDL005C, strain med2, stronger effect = lower value 1 | locus YDL035C, strain GPR1, stronger effect = lower value 1.02 | locus YDL040C, strain nat1, stronger effect = lower value 1 | locus YDL074C, strain BRE1, stronger effect = lower value 1.02 | locus YDL101C, strain DUN1, stronger effect = lower value 0.99 | locus YDL134C, strain PPH21, stronger effect = lower value 0.977 | locus YDL185W, strain tfp1, stronger effect = lower value 0.959 | locus YDL192W, strain arf1, stronger effect = lower value 0.981 | locus YDR001C, strain nth1, stronger effect = lower value 1 | locus YDR069C, strain doa4, stronger effect = lower value 1.01 | locus YDR101C, strain arx1, stronger effect = lower value 0.997 | locus YDR137W, strain rgp1, stronger effect = lower value 0.991 | locus YDR150W, strain NUM1, stronger effect = lower value 0.995 | locus YDR159W, strain sac3, stronger effect = lower value 0.997 | locus YDR162C, strain NBP2, stronger effect = lower value 1.01 | locus YDR195W, strain ref2 0.991 | locus YDR297W, strain sur2, stronger effect = lower value 1.01 | locus YDR318W, strain mcm21, stronger effect = lower value 0.972 | locus YDR334W, strain swr1, stronger effect = lower value 1.01 | locus YDR335W, strain msn5, stronger effect = lower value 1 | locus YDR388W, stronger effect = lower value 0.976 | locus YDR392W, strain spt3, stronger effect = lower value 0.985 | locus YDR502C, strain sam2, stronger effect = lower value 0.986 | locus YEL003W, strain gim4, stronger effect = lower value 1 | locus YEL037C, strain rad23, stronger effect = lower value 0.994 | locus YEL061C, strain CIN8 (second series), stronger effect = lower value 1.01 | locus YER015W, strain faa2, stronger effect = lower value 0.979 | locus YER016W, strain bim1, stronger effect = lower value 0.993 | locus YER110C, stronger effect = lower value 0.969 | locus YER111C, strain swi4, stronger effect = lower value 1.01 | locus YER155C, strain BEM2 (second series), stronger effect = lower value 1.02 | locus YER155C, strain BEM2, stronger effect = lower value 1 | locus YER167W, strain BCK2, stronger effect = lower value 1.01 | locus YFR010W, strain ubp6, stronger effect = lower value 1.01 | locus YGL078C, strain dbp3, stronger effect = lower value 0.973 | locus YGL086W, strain mad1, stronger effect = lower value 0.997 | locus YGL167C, strain pmr1, stronger effect = lower value 0.994 | locus YGL173C, strain kem1, stronger effect = lower value 1.01 | locus YGL227W, strain vid30, stronger effect = lower value 0.978 | locus YGL240W, strain doc1, stronger effect = lower value 0.985 | locus YGL248W, strain PDE1, stronger effect = lower value 1.01 | locus YGL253W, strain hxk2, stronger effect = lower value 1.01 | locus YGR078C, strain PAC10, stronger effect = lower value 0.982 | locus YGR135W, strain pre9, stronger effect = lower value 0.951 | locus YGR252W, strain gcn5, stronger effect = lower value 0.989 | locus YHR013C, strain ard1, stronger effect = lower value 0.986 | locus YHR027C, strain rpn1, stronger effect = lower value 0.986 | locus YHR030C, strain SLT2, stronger effect = lower value 0.994 and 0.991 | locus YHR079C, strain IRE1 (second series), stronger effect = lower value 0.979 | locus YHR079C, strain IRE1, stronger effect = lower value 0.979 | locus YHR094C, strain hxt1, stronger effect = lower value 0.985 | locus YHR129C, strain ARP1, stronger effect = lower value 0.993 | locus YHR142W, strain chs7, stronger effect = lower value 1.01 | locus YHR200W, strain rpn10, stronger effect = lower value 0.999 | locus YIL066C, strain RNR3, stronger effect = lower value 1.01 | locus YIL073C, strain SPO22, stronger effect = lower value 0.882 | locus YIL125W, strain kgd1, stronger effect = lower value 0.985 | locus YIR030C, strain dcg1, stronger effect = lower value 0.96 | locus YJL092W, strain hpr5, stronger effect = lower value 1 | locus YJL095W, strain BCK1 (second series), stronger effect = lower value 0.995 | locus YJL095W, strain BCK1, stronger effect = lower value 0.989 and 0.99 | locus YJL115W, strain asf1, stronger effect = lower value 0.997 | locus YJL129C, strain trk1, stronger effect = lower value 0.97 | locus YJL134W, strain LCB3, stronger effect = lower value 1 | locus YJL154C, strain vps35, stronger effect = lower value 0.998 | locus YJL164C, strain tpk1, stronger effect = lower value 1 | locus YJL166W, strain qcr8, stronger effect = lower value 1.01 | locus YJL168C, strain set2, stronger effect = lower value 0.977 | locus YJL187C, strain SWE1 (second series), stronger effect = lower value 0.988 | locus YJL187C, strain SWE1, stronger effect = lower value 1.02 | locus YJR043C, strain POL32, stronger effect = lower value 1.04 | locus YJR066W, strain TOR1, stronger effect = lower value 0.95 | locus YKL009W, strain mrt4, stronger effect = lower value 0.986 | locus YKL068W, stronger effect = lower value 0.984 | locus YKL085W, strain MDH1 (second series), stronger effect = lower value 0.998 | locus YKL085W, strain MDH1, stronger effect = lower value 0.998 | locus YKL160W, strain elf1, stronger effect = lower value 0.987 | locus YKR001C, strain vps1, stronger effect = lower value 0.985 | locus YKR026C, strain gcn3, stronger effect = lower value 1 | locus YKR091W, strain srl3, stronger effect = lower value 0.996 | locus YLL001W, strain dnm1, stronger effect = lower value 0.997 | locus YLL026W, stronger effect = lower value 1 | locus YLL041C, strain sdh2, stronger effect = lower value 1 | locus YLR027C, strain aat2, stronger effect = lower value 0.993 | locus YLR039C, strain RIC1, stronger effect = lower value 1.05 | locus YLR058C, strain SHM2, stronger effect = lower value 1 | locus YLR102C, strain apc9, stronger effect = lower value 0.986 | locus YLR113W, strain HOG1, stronger effect = lower value 0.964 | locus YLR221C, strain rsa3, stronger effect = lower value 0.989 | locus YLR258W, strain gsy2, stronger effect = lower value 0.995 | locus YLR262C, strain YPT6 (second series), stronger effect = lower value 0.994 | locus YLR262C, strain YPT6, stronger effect = lower value 1.1 | locus YLR268W, strain sec22, stronger effect = lower value 1.01 | locus YLR320W, strain mms22, stronger effect = lower value 0.995 | locus YLR342W, strain FKS1, stronger effect = lower value 0.996 | locus YLR357W, strain rsc2, stronger effect = lower value 1.04 | locus YLR370C, strain arc18, stronger effect = lower value 1 | locus YLR371W, strain rom2, stronger effect = lower value 0.964 | locus YLR384C, strain iki3, stronger effect = lower value 1 | locus YLR418C, strain cdc73, stronger effect = lower value 0.992 | locus YML016C, strain PPZ1, stronger effect = lower value 1.01 | locus YML032C, strain rad52, stronger effect = lower value 0.971 | locus YML120C, strain ndi1, stronger effect = lower value 1 | locus YML124C, strain tub3, stronger effect = lower value 0.978 | locus YMR058W, strain fet3, stronger effect = lower value 1 | locus YMR078C, strain ctf18, stronger effect = lower value 0.951 | locus YMR125W, strain sto1, stronger effect = lower value 0.995 | locus YMR129W, stronger effect = lower value 0.996 | locus YMR205C, strain PFK2, stronger effect = lower value 0.995 | locus YMR223W, strain ubp8, stronger effect = lower value 0.963 | locus YMR231W, strain pep5, stronger effect = lower value 1.02 | locus YMR263W, strain SAP30, stronger effect = lower value 0.988 | locus YMR307W, strain GAS1, stronger effect = lower value 1.24 | locus YNL067W, strain RPL9B, stronger effect = lower value 0.973 | locus YNL071W, strain lat1, stronger effect = lower value 1.01 | locus YNL153C, strain GIM3, stronger effect = lower value 0.99 | locus YNL183C, strain NPR1, stronger effect = lower value 0.964 | locus YNL209W, strain ssb2, stronger effect = lower value 0.997 | locus YNL233W, strain BNI4, stronger effect = lower value 1.01 | locus YNL248C, strain rpa49, stronger effect = lower value 0.999 | locus YNL250W, strain rad50, stronger effect = lower value 0.954 | locus YNL271C, strain bni1, stronger effect = lower value 0.986 | locus YNL298W, strain CLA4, stronger effect = lower value 0.977 | locus YNL307C, strain MCK1, stronger effect = lower value 0.992 | locus YNL322C, strain KRE1 (second series), stronger effect = lower value 0.997 | locus YNR049C, strain mso1, stronger effect = lower value 1 | locus YNR052C, strain pop2, stronger effect = lower value 0.968 | locus YOL012C, strain htz1 1.17 | locus YOL147C, strain pex11, stronger effect = lower value 0.979 | locus YOR001W, strain rrp6, stronger effect = lower value 0.982 | locus YOR061W, strain CKA2, stronger effect = lower value 1.01 | locus YOR069W, strain VPS5, stronger effect = lower value 0.996 | locus YOR070C, strain gyp1, stronger effect = lower value 0.985 | locus YOR080W, strain dia2, stronger effect = lower value 0.999 | locus YOR083W, strain WHI5, stronger effect = lower value 0.983 | locus YOR106W, strain vam3, stronger effect = lower value 0.994 | locus YOR136W, strain idh2, stronger effect = lower value 0.989 | locus YOR144C, strain elg1, stronger effect = lower value 0.99 | locus YOR184W, strain ser1, stronger effect = lower value 1.03 | locus YOR231W, strain MKK1, stronger effect = lower value 0.988 | locus YOR265W, strain rbl2, stronger effect = lower value 1.01 | locus YOR270C, strain vph1, stronger effect = lower value 0.999 | locus YOR290C, strain snf2, stronger effect = lower value 0.949 | locus YOR316C, strain cot1, stronger effect = lower value 0.974 | locus YPL051W, strain arl3, stronger effect = lower value 0.999 | locus YPL055C, strain LGE1, stronger effect = lower value 1.03 | locus YPL078C, strain atp4, stronger effect = lower value 1.01 | locus YPL106C, strain sse1, stronger effect = lower value 1.02 | locus YPL240C, strain hsp82, stronger effect = lower value 0.986 | locus YPL256C, strain CLN2, stronger effect = lower value 0.974 | locus YPR119W, strain clb2, stronger effect = lower value 0.967 | locus YPR141C, strain kar3, stronger effect = lower value 0.951 | locus YPR163C, strain tif3, stronger effect = lower value 0.969 | locus YPR167C, strain met16, stronger effect = lower value 0.983 | strain wtn01, stronger effect = lower value 1.01
